Experimental findings from PubChem BioAssay (Tox21) are described below.

Several values for one entry are separate records, joined by “and”; a condition that tells them apart may be missing. Equal values may be shown once. Results filed as inconclusive are left out. The source holds several records for some structures; these can differ, active in one and inactive in another. Activity calls are given as the source filed them. Unless noted, calls follow the shape of the dose curve; as a rule, active = well fitted curve in the direction sought with a large enough effect in the repeat runs; inconclusive = weak or mixed curves; inactive = no such curve, though single readings can be large; an effect the other way counts as inactive or inconclusive.

A short description of experiment [1]: qHTS assay to identify small molecule agonists of the peroxisome proliferator-activated receptor delta (PPARd) signaling pathway - cell viability counter screen (AID 743211). Also: nearly all actives have a fitted effect of over 55% in size. Also: potency is read from the fitted curve at half-maximal effect. In a few lines:
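PPARd-bla HEK293H cells (UAS-beta-lactamase reporter) were treated with compounds for 17 h at 37 C. Viability was then read in the same wells by CellTiter-Glo luminescence after 30 min at room temperature.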

Experiment [2] concerns the target Peroxisome proliferator-activated receptor delta (Homo sapiens) (UniProt Q03181). Put plainly: qHTS assay to identify small molecule agonists of the peroxisome proliferator-activated receptor delta (PPARd) signaling pathway (AID 743212; calls by dose curve). An outline of the steps: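 Read-out: beta-lactamase FRET fluorescence after 2 h room-temperature incubation with LiveBLAzer B/G substrate. Cells were HEK293H carrying a UAS-bla reporter for PPARd, treated at 37 C with DMSO-dissolved compounds.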
In general terms: qHTS replaces the single test concentration by a dilution series.

Experiment [3] can be described thus: qHTS assay to identify small molecule antagonists of the peroxisome proliferator-activated receptor delta (PPARd) signaling pathway - cell viability counter screen (AID 743213). Also: nearly all actives have a fitted effect of over 50% in size. Also: potency is read from the fitted curve at half-maximal effect. In a few lines: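 Luminescence from CellTiter-Glo, added after the bla read and incubated 30 min at room temperature, gives viability of HEK293H PPARd-bla cells exposed to compounds for 17 h at 37 C with 300 nM L165041.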

Experiment [4] concerns the target Bile acid receptor (Homo sapiens) (UniProt Q96RI1). Put plainly: qHTS assay to identify small molecule antagonists of the farnesoid-X-receptor (FXR) signaling pathway (AID 743217; active = well fitted inhibition curve with a large enough effect in the signal ratio in the repeat runs, not every such curve was filed as active; the % refers to the signal ratio; also: potency is read from the fitted curve at half-maximal effect). In a few lines: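 Read-out: beta-lactamase FRET fluorescence (LiveBLAzer B/G substrate, 2 h, room temperature) in GeneBLAzer FXR-UAS-bla HEK 293T cells. Compounds were co-dosed with 50 uM chenodeoxycholic acid (final) and incubated 16 h at 37 °C.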

Experiment [5] is described as follows: qHTS assay to identify small molecule agonists of the farnesoid-X-receptor (FXR) signaling pathway - cell viability counter screen (AID 743218). Also: nearly all actives have a fitted effect of over 45% in size. Also: potency is read from the fitted curve at half-maximal effect. In a few lines:
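Luminescence from CellTiter-Glo, read after 30 min at RT, reports viability of GeneBLAzer FXR-UAS-bla HEK 293T cells treated 16 h with compounds in the wells used for the beta-lactamase reporter.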

Experiment [6] concerns the target Bile acid receptor (Homo sapiens) (UniProt Q96RI1). Put plainly: qHTS assay to identify small molecule agonists of the farnesoid-X-receptor (FXR) signaling pathway (AID 743220; active = well fitted activation curve with a large enough effect in the signal ratio in the repeat runs, not every such curve was filed as active; the % refers to the signal ratio). An outline of the steps:
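FXR-UAS-bla HEK 293T cells carrying a UAS-driven beta-lactamase reporter were plated for 5 h at 37C/5% CO2, then exposed to DMSO-dissolved Tox21 10K compounds for 16 h at 37C. A LiveBLAzer B/G FRET substrate was loaded for 2 h at room temperature before fluorescence reading.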

A short description of experiment [7]: qHTS assay to identify small molecule antagonists of the farnesoid-X-receptor (FXR) signaling pathway - cell viability counter screen (AID 743221; active = well fitted cell-killing curve with a large enough effect in the repeat runs, not every such curve was filed as active; also: nearly all actives have a fitted effect of over 50% in size). In a few lines:
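FXR-UAS-bla HEK 293T cells were treated with test compounds plus chenodeoxycholic acid (50 uM final) for 16 h at 37 C. Cell viability in the same wells was then read as CellTiter-Glo luminescence after 30 min at room temperature.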

For experiment [8], the target named is Vitamin D3 receptor (Homo sapiens) (UniProt P11473). Put plainly: qHTS assay to identify small molecule agonists of the vitamin D receptor (VDR) signaling pathway (AID 743222; calls by dose curve). In a few lines:
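Beta-lactamase reporter readout (LiveBLAzer B/G FRET, 2 h RT) in VDR-bla cells after 16 h compound treatment at 37C, 5% CO2; cells pre-incubated 4 h before pin transfer of DMSO solutions.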

A short description of experiment [9]: qHTS assay to identify small molecule agonists of the vitamin D receptor (VDR) signaling pathway - cell viability counter screen (AID 743224). Also: nearly all actives have a fitted effect of over 50% in size. Also: potency is read from the fitted curve at half-maximal effect. In a few lines:
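Cytotoxicity counter screen: VDR-bla cells, 16 h compound exposure at 37C, 5% CO2; CellTiter-Glo luminescence, 30 min RT, same wells as bla read.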

Experiment [10] can be described thus: qHTS assay to identify small molecule agonists of the NFkB signaling pathway - cell viability counter screen (AID 1159515; calls by dose curve; also: nearly all actives have a fitted effect of over 55% in size; also: potency is read from the fitted curve at half-maximal effect). An outline of the steps:
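ME-180 NFkB-bla cells, 2,000/well; overnight attach; compound 5 hr, 37 C/5% CO2; LiveBLAzer substrate 1.5 hr RT; then CellTiter-Glo in same wells, 30 min RT, luminescence read.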

Experiment [11] can be described thus: qHTS assay to identify small molecule agonists of the endoplasmic reticulum stress response signaling pathway (AID 1159516; active = well fitted activation curve with a large enough effect in the signal ratio in the repeat runs, not every such curve was filed as active; the % refers to the signal ratio). An outline of the steps:
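HeLa ESRE-bla reporter line; cpd 5 h, 37 C/5% CO2; LiveBLAzer B/G FRET substrate 2 h RT; ex 405, em 460/530 nm.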

The nature of experiment [12]: qHTS assay to identify small molecule agonists of the endoplasmic reticulum stress response signaling pathway - cell viability counter screen (AID 1159517; calls by dose curve; also: nearly all actives have a fitted effect of over 50% in size; also: potency is read from the fitted curve at half-maximal effect). An outline of the steps:
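Steps: seed 1,500 ESRE-bla HeLa cells per well; incubate overnight at 37 C, 5% CO2; add compounds in DMSO for 5 hr; run FRET substrate 2 hr RT; add CellTiter-Glo, wait 30 min, read luminescence.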

The nature of experiment [13]: qHTS assay to identify small molecule antagonists of the retinoid-related orphan receptor gamma (ROR-gamma) signaling pathway - cell viability counter screen (AID 1159520). Also: nearly all actives have a fitted effect of over 50% in size. Also: potency is read from the fitted curve at half-maximal effect. In a few lines:
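Tet-on ROR gamma CHO cells were given compounds for 2 hr, then doxycycline hyclate at 1 uM final, and incubated 16 hr at 37 C. Viability was measured as ATP content by CellTiter-Glo luminescence.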

The target in experiment [14] is Nuclear receptor ROR-gamma (Homo sapiens) (UniProt P51449). Nature of the experiment: qHTS assay to identify small molecule antagonists of the retinoid-related orphan receptor gamma (ROR-gamma) signaling pathway (AID 1159521; also: nearly all actives have a fitted effect of over 50% in size; also: potency is read from the fitted curve at half-maximal effect). In a few lines: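 Tet-on RORγ CHO cells carrying a ROR response element–luciferase reporter were pretreated with compounds for 2 h, then induced with 1 uM (final) doxycycline hyclate for 16 h at 37 C. Antagonism was read as decreased ONE-Glo luminescence.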

Experiment [15] is described as follows: qHTS assay to identify small molecule agonists of the AP-1 signaling pathway (AID 1159526; calls by dose curve).
The target of experiment [16] is Vitamin D3 receptor (Homo sapiens) (UniProt P11473). Nature of the experiment: qHTS assay to identify small molecule antagonists of the vitamin D receptor (VDR) signaling pathway (AID 743223; active = well fitted inhibition curve with a large enough effect in the signal ratio in the repeat runs, not every such curve was filed as active; the % refers to the signal ratio). In a few lines: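 VDR-bla cells were plated, incubated 4 h at 37C, then given compound and 1alpha,25-dihydroxyvitamin D3 (3 nM final). After 16 h at 37C, LiveBLAzer B/G FRET substrate was added for 2 h at room temperature and fluorescence read.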

Experiment [17] in a line: qHTS assay to identify small molecule antagonists of the vitamin D receptor (VDR) signaling pathway - cell viability counter screen (AID 743225). Also: nearly all actives have a fitted effect of over 50% in size. Also: potency is read from the fitted curve at half-maximal effect. An outline of the steps:
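VDR-bla HEK 293T cells, 4 h pre-incubation at 37C, then compound plus 1-alpha,25-dihydroxyvitamin D3 (3 nM final) for 16 h. After the beta-lactamase FRET read, CellTiter-Glo was added to the same wells; luminescence after 30 min at room temperature.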

The nature of experiment [18]: qHTS assay to identify small molecule agonists of the AP-1 signaling pathway - cell viability counter screen (AID 1159525; calls by dose curve; also: nearly all actives have a fitted effect of over 55% in size; also: potency is read from the fitted curve at half-maximal effect). An outline of the steps: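 Same-well cytotoxicity counter screen of the Tox21 10K library in ME-180 cells. The readout is ATP-dependent luminescence after 5 h compound treatment. Data are normalised to DMSO and tetra n-octyl ammonium bromide controls.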

For experiment [19], the target named is Retinoic acid receptor RXR-alpha (Homo sapiens) (UniProt P19793). Put plainly: qHTS assay to identify small molecule agonists of the RXR signaling pathway (AID 1159527; calls by dose curve; also: nearly all actives have a fitted effect of over 35% in size). In a few lines: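 GeneBLAzer RXR-alpha-UAS-bla HEK 293T cells in medium with 2% charcoal-stripped FBS, pre-incubated 5 hr at 37 C, then exposed to compounds 16 hr. Beta-lactamase reporter read by FRET substrate, 2 hr room temperature, 460/530 nm emission.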

The target of experiment [20] is Peroxisome proliferator-activated receptor delta (Homo sapiens) (UniProt Q03181). Put plainly: qHTS assay to identify small molecule antagonists of the peroxisome proliferator-activated receptor delta (PPARd) signaling pathway (AID 743215; active = well fitted inhibition curve with a large enough effect in the signal ratio in the repeat runs, not every such curve was filed as active; the % refers to the signal ratio;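 also: cells stimulated with agonist L165041 at 300 nM final during compound exposure; potency is read from the fitted curve at half-maximal effect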). In a few lines:
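HEK293H GeneBLAzer PPARd UAS-bla reporter cells; cpd + L165041 300 nM final, 17 h 37 C; LiveBLAzer B/G FRET substrate 2 h RT; fluorescence intensity read-out. Antagonist mode.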

Chain of Bile acid receptor (Homo sapiens) (Q96RI1 whole entry, looked up): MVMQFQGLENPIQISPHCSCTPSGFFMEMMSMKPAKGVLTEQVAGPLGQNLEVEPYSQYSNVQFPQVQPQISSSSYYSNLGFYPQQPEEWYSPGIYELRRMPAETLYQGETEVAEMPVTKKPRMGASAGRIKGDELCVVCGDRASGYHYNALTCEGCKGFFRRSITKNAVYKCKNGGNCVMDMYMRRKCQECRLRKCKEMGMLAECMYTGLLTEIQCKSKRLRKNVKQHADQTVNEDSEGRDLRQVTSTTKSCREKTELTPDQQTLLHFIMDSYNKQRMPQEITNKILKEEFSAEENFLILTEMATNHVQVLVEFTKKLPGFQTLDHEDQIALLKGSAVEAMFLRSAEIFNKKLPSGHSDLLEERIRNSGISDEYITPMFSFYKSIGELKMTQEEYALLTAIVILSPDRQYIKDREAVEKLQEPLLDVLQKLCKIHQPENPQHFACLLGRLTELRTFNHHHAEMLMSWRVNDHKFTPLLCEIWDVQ
Chain of Retinoic acid receptor RXR-alpha (Homo sapiens) (P19793 whole entry, looked up): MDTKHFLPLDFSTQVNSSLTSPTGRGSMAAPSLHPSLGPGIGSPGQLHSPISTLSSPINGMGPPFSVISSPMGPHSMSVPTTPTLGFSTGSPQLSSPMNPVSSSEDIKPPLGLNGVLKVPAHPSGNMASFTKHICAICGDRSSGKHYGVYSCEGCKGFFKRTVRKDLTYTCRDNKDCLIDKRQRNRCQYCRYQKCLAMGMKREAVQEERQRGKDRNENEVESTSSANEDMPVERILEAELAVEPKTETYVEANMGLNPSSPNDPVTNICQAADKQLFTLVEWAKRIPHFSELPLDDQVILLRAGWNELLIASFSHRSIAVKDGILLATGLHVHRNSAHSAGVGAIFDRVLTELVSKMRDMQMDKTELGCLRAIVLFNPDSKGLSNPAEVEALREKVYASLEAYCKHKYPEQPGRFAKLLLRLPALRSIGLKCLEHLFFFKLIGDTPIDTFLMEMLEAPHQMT
Chain of Vitamin D3 receptor (Homo sapiens) (P11473 whole entry, looked up): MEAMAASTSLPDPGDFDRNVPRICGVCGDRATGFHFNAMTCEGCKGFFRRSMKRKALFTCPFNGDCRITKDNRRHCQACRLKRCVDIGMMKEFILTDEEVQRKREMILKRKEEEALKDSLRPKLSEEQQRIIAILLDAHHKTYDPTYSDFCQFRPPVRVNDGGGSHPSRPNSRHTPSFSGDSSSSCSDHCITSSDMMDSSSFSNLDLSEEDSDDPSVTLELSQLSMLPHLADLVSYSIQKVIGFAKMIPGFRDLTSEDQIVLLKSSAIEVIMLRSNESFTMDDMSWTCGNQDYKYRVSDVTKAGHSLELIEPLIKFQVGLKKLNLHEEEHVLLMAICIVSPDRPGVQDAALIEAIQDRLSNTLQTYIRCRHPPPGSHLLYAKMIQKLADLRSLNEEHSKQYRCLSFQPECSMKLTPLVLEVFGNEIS
Chain of Peroxisome proliferator-activated receptor delta (Homo sapiens) (Q03181 whole entry, looked up): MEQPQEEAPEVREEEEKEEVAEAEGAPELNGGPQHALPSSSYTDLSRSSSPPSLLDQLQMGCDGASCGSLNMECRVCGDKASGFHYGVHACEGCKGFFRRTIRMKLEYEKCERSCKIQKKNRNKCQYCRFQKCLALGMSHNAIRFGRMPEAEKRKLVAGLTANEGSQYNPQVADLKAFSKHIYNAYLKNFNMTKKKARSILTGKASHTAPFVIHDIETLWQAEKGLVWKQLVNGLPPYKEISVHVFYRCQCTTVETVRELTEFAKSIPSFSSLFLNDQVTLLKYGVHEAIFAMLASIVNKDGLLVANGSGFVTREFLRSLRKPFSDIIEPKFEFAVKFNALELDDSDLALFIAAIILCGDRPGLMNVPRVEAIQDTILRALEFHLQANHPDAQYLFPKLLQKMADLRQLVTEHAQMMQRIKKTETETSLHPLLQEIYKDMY

On to `O=C(O)c1cc(I)cc(I)c1I`, for which the Potency entry in experiment [1], in [3], in [4], in experiment [5], in experiment [7] and in experiment [9] was “inactive” in each case. Besides, the Potency result in [10], in experiment [11], in experiment [12], in experiment [13], in [14] and in experiment [15] was “inactive” in each case. Also, the compound was called inactive in experiment [2], in [6] and in [8].
For the compound `CN[C@@H](C)[C@H](O)c1ccccc1`, the call in experiment [2], in experiment [6] and in [8] was inactive. Further, the Potency entry in experiment [3], in experiment [4], in experiment [7], in [16], in experiment [9] and in experiment [17] was “inactive” throughout. In addition, the Potency entry in experiment [10], in experiment [11], in [12], in [13], in [14] and in [18] was “inactive” each time. Besides, the Potency entry in experiment [15] and in experiment [19] was “inactive” throughout.
`CN(C)c1ccc(N=O)cc1`: the Potency in experiment [1] was 43.6 µM (active); in [3], 43.6 µM (active); in [20], 21.9 µM (active); in experiment [5], “inactive and 49 µM (active)”; in experiment [9], 19.6 µM (active) and 43.6 µM (active); in [17], “inactive and 19.5 µM (active)”. For the same compound, the Potency in experiment [10] is 43.6 µM (active); in [12], 43.6 µM (active); in experiment [13] it was 15.4 µM (active) and 12.2 µM (active); in experiment [14], 4.34 µM (active) and 9.69 µM (active); in experiment [18] it was 21.9 µM (active) and 30.9 µM (active). The compound was classed as inactive in experiment [2] and in experiment [6]. The Potency result in experiment [4], in experiment [7], in [16] and in experiment [11] was “inactive” in each case.
With `O=C([O-])c1ccccn1.O=C([O-])c1ccccn1.O=C([O-])c1ccccn1.[Cr+3]`, the Potency entry in experiment [1], in [3], in [5], in experiment [7], in experiment [9] and in experiment [17] was “inactive” each time. In addition, the Potency entry in [10], in [11], in experiment [12], in experiment [13], in experiment [14] and in [15] was “inactive” in each case. Moreover, the Potency result in experiment [19] is “inactive”.
Consider `O=C(N/N=C/c1ccc([N+](=O)[O-])o1)c1cc([N+](=O)[O-])cc([N+](=O)[O-])c1O`, for which the Potency result in experiment [1], in [3], in experiment [4], in experiment [5], in [7] and in [16] was “inactive” throughout. In addition, the Potency entry in experiment [9], in [17], in experiment [10], in [11], in experiment [12] and in experiment [13] was “inactive” throughout. Besides, the Potency entry in [14], in experiment [18] and in experiment [15] was “inactive” each time. Moreover, the compound was called inactive in experiment [2], in experiment [6] and in [8].
Consider `CC(C)c1ccc(OP(=O)(Oc2ccc(C(C)C)cc2)Oc2ccc(C(C)C)cc2)cc1`, for which the Potency was 27.7 µM (active) and 43.7 µM (active) and 27.5 µM (active) in experiment [1]; 4.89 µM (active) in [3]; 22 µM (active) in experiment [4]; 30.9 µM (active) in experiment [10]; 9.77 µM (active) in experiment [12]; 27.5 µM (active) and 30.6 µM (active) in experiment [14]. In addition, the result in experiment [6] and in experiment [8] was inactive. Moreover, the Potency entry in experiment [16], in experiment [9], in [11], in experiment [13], in experiment [18] and in experiment [15] was “inactive” in each case.
For the compound `CCOC(=O)NC(O)C(Cl)(Cl)Cl` (stereo unspecified), the Potency result in experiment [1], in experiment [3], in experiment [4], in [5], in experiment [7] and in experiment [9] was “inactive” in each case. Also, the Potency result in experiment [17], in [10], in [11], in experiment [12], in experiment [13] and in experiment [14] was “inactive” in each case. Moreover, the Potency entry in experiment [15] and in experiment [19] was “inactive” throughout. The compound was classed as inactive in [6] and in experiment [8].
As to `CCOC(C(=O)OCCN(C)C)(c1ccccc1)c1ccccc1`, the Potency entry in experiment [1], in experiment [3], in experiment [4], in experiment [5], in [7] and in experiment [16] was “inactive” in each case. Further, the Potency entry in experiment [9], in [17], in [10], in experiment [11], in [12] and in experiment [13] was “inactive” throughout. Moreover, the Potency entry in experiment [14] and in [15] was “inactive” in each case. The outcome in experiment [6] and in experiment [8] was inactive.
In the case of `CN1CC[C@]23c4c5ccc(O)c4O[C@H]2[C@@H](O)CC[C@H]3[C@H]1C5`, the Potency result in experiment [3], in experiment [5], in experiment [7], in experiment [16], in experiment [9] and in experiment [17] was “inactive” throughout. The Potency result in [10], in experiment [11], in [12], in experiment [13], in [14] and in experiment [18] was “inactive” in each case. Besides, the Potency entry in experiment [15] and in [19] was “inactive” throughout. Also, the compound was classed as inactive in [8].
